{
  "source": "the supplement of paper PMC8728848",
  "experiment_in_all_cases": "glycan array binding signal (z-score within array); higher = stronger binding",
  "details_in_all_cases": "glycan notation: IUPAC condensed, linker removed",
  "key": {"Fuc(a1-2)Gal(b1-3)GlcNAc": {"biological_target": "Fuc(a1-2)Gal(b1-3)GlcNAc", "in_short": "(§1)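 Glycan array binding is given as a within-array Z-score, which can be read as non-binding when negative. The arrays, 3228 of them, came from the Consortium for Functional Glycomics database and were retained only where the protein sequence was available. Z-scores were averaged across arrays of the same protein sequence at different concentrations or buffers and across linkers.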"}, "[1]": {"biological_target": "Fuc(a1-2)Gal(b1-4)GlcNAc(b1-2)Man(a1-3)[Fuc(a1-2)Gal(b1-4)GlcNAc(b1-2)Man(a1-6)]Man(b1-4)GlcNAc(b1-4)[Fuc(a1-6)]GlcNAc", "in_short": "as §1"}, "[2]": {"biological_target": "Fuc(a1-2)Gal(b1-4)GlcNAc6S", "in_short": "as §1"}, "[3]": {"biological_target": "Fuc(a1-2)Gal(b1-4)[Fuc(a1-3)]GlcNAc(b1-3)Gal(b1-4)[Fuc(a1-3)]GlcNAc(b1-3)Gal(b1-4)[Fuc(a1-3)]GlcNAc", "in_short": "as §1"}, "[4]": {"biological_target": "Fuc(a1-2)[Gal(a1-3)]Gal(b1-4)GlcNAc(b1-2)Man(a1-3)[Fuc(a1-2)[Gal(a1-3)]Gal(b1-4)GlcNAc(b1-2)Man(a1-6)]Man(b1-4)GlcNAc(b1-4)[Fuc(a1-6)]GlcNAc", "in_short": "as §1"}, "[5]": {"biological_target": "Fuc(a1-2)[GalNAc(a1-3)]Gal(b1-3)GlcNAc(b1-2)Man(a1-3)[Fuc(a1-2)[GalNAc(a1-3)]Gal(b1-3)GlcNAc(b1-2)Man(a1-6)]Man(b1-4)GlcNAc(b1-4)[Fuc(a1-6)]GlcNAc", "in_short": "as §1"}, "[6]": {"biological_target": "Gal(a1-3)Gal(b1-3)GlcNAc(b1-3)GalNAc", "in_short": "as §1"}, "[7]": {"biological_target": "Gal(b1-3)GlcNAc(a1-6)Gal(b1-4)GlcNAc", "in_short": "as §1"}, "[8]": {"biological_target": "Gal(b1-3)GlcNAc(b1-2)[Gal(b1-3)GlcNAc(b1-6)]Man(a1-6)[Gal(b1-3)GlcNAc(b1-2)Man(a1-3)]Man(b1-4)GlcNAc(b1-4)GlcNAc", "in_short": "as §1"}, "[9]": {"biological_target": "Gal(b1-3)GlcNAc(b1-3)Gal(b1-4)GlcNAc(b1-2)[Gal(b1-3)GlcNAc(b1-3)Gal(b1-4)GlcNAc(b1-6)]Man(a1-6)[Gal(b1-3)GlcNAc(b1-3)Gal(b1-4)GlcNAc(b1-2)Man(a1-3)]Man(b1-4)GlcNAc(b1-4)[Fuc(a1-6)]GlcNAc", "in_short": "as §1"}, "[10]": {"biological_target": "Gal(b1-3)GlcNAc(b1-3)Gal(b1-4)GlcNAc(b1-3)Gal(b1-4)GlcNAc(b1-2)[Gal(b1-3)GlcNAc(b1-3)Gal(b1-4)GlcNAc(b1-3)Gal(b1-4)GlcNAc(b1-6)]Man(a1-6)[Gal(b1-3)GlcNAc(b1-3)Gal(b1-4)GlcNAc(b1-3)Gal(b1-4)GlcNAc(b1-2)Man(a1-3)]Man(b1-4)GlcNAc(b1-4)[Fuc(a1-6)]GlcNAc", "in_short": "as §1"}, "[11]": {"biological_target": "Gal(b1-4)GalNAc(b1-3)[Fuc(a1-2)]Gal(b1-4)GlcNAc", "in_short": "as §1"}, "[12]": {"biological_target": "Gal(b1-4)GlcNAc(b1-3)Gal(b1-4)GlcNAc(b1-2)Man(a1-3)[Gal(b1-4)GlcNAc(b1-3)Gal(b1-4)GlcNAc(b1-2)Man(a1-6)]Man(b1-4)GlcNAc(b1-4)GlcNAc", "in_short": "as §1"}, "[13]": {"biological_target": "Gal(b1-4)GlcNAc(b1-3)Gal(b1-4)GlcNAc(b1-3)Gal(b1-4)GlcNAc(b1-3)Gal(b1-4)GlcNAc(b1-3)Gal(b1-4)GlcNAc(b1-3)Gal(b1-4)GlcNAc(b1-2)Man(a1-3)[Gal(b1-4)GlcNAc(b1-3)Gal(b1-4)GlcNAc(b1-3)Gal(b1-4)GlcNAc(b1-3)Gal(b1-4)GlcNAc(b1-3)Gal(b1-4)GlcNAc(b1-3)Gal(b1-4)GlcNAc(b1-2)Man(a1-6)]Man(b1-4)GlcNAc(b1-4)GlcNAc", "in_short": "as §1"}, "[14]": {"biological_target": "Gal(b1-4)GlcNAc(b1-6)[Gal(b1-4)GlcNAc(b1-3)]GalNAc", "in_short": "as §1"}, "Gal3S(b1-4)Glc": {"biological_target": "Gal3S(b1-4)Glc", "in_short": "as §1"}, "Gal6S(b1-4)GlcNAc": {"biological_target": "Gal6S(b1-4)GlcNAc", "in_short": "as §1"}, "[15]": {"biological_target": "GalNAc(b1-4)GlcNAc(b1-2)Man", "in_short": "as §1"}, "GalNAc(b1-4)GlcNAc6S": {"biological_target": "GalNAc(b1-4)GlcNAc6S", "in_short": "as §1"}, "GalNAc(b1-6)GalNAc": {"biological_target": "GalNAc(b1-6)GalNAc", "in_short": "as §1"}, "[16]": {"biological_target": "GlcNAc(b1-2)Man(a1-3)[GlcNAc(b1-4)][GlcNAc(b1-2)Man(a1-6)]Man(b1-4)GlcNAc(b1-4)[Fuc(a1-6)]GlcNAc", "in_short": "as §1"}, "[17]": {"biological_target": "GlcNAc(b1-2)[GlcNAc(b1-6)]Man(a1-6)[GlcNAc(b1-2)Man(a1-3)]Man(b1-4)GlcNAc(b1-4)GlcNAc", "in_short": "as §1"}, "[18]": {"biological_target": "GlcNAc(b1-3)Gal(b1-4)GlcNAc(b1-3)Gal(b1-4)GlcNAc(b1-2)Man(a1-3)[GlcNAc(b1-3)Gal(b1-4)GlcNAc(b1-3)Gal(b1-4)GlcNAc(b1-2)Man(a1-6)]Man(b1-4)GlcNAc(b1-4)[Fuc(a1-6)]GlcNAc", "in_short": "as §1"}},
  "note": "About 410 targets per protein were measured; listed, in parts, are those with the strongest signals and a random draw of the rest.",
  "data": [
    {"binder": "Pwp4 (Candida glabrata) (protein) MGSSHHHHHHSSGLVPRGSHMASVGNPITVSNVCSFPKNWHRTAGFRALTARLGIGIQSDSYKELLNYPGTFQLTTQQSSTTKPNFQISGLVGNIYGLTIVPSYLLVELTGYFVPPVSGEYTFSLEGSDDAAIIFIANPSTFKCGHVEDWPTAYDNDVTVTESIHATRTIYMIEGVAYPIRIAYYNGLSLGKLQASFTDPEGVKRVDWNGYIWRYDSCDTCSYV", "values": [
      {"measurement": "glycan array binding signal (z-score)", "setting": "Fuc(a1-2)Gal(b1-3)GlcNAc", "result": -0.913},
      {"measurement": "glycan array binding signal (z-score)", "setting": "[1]", "result": 0.039},
      {"measurement": "glycan array binding signal (z-score)", "setting": "[2]", "result": -0.4},
      {"measurement": "glycan array binding signal (z-score)", "setting": "[3]", "result": 1.61},
      {"measurement": "glycan array binding signal (z-score)", "setting": "[4]", "result": -0.415},
      {"measurement": "glycan array binding signal (z-score)", "setting": "[5]", "result": -0.763},
      {"measurement": "glycan array binding signal (z-score)", "setting": "[6]", "result": -0.55},
      {"measurement": "glycan array binding signal (z-score)", "setting": "[7]", "result": 2.97},
      {"measurement": "glycan array binding signal (z-score)", "setting": "[8]", "result": -0.162},
      {"measurement": "glycan array binding signal (z-score)", "setting": "[9]", "result": 5.18},
      {"measurement": "glycan array binding signal (z-score)", "setting": "[10]", "result": 2.9},
      {"measurement": "glycan array binding signal (z-score)", "setting": "[11]", "result": -0.019},
      {"measurement": "glycan array binding signal (z-score)", "setting": "[12]", "result": 0.09},
      {"measurement": "glycan array binding signal (z-score)", "setting": "[13]", "result": 3.83},
      {"measurement": "glycan array binding signal (z-score)", "setting": "[14]", "result": 0.033},
      {"measurement": "glycan array binding signal (z-score)", "setting": "Gal3S(b1-4)Glc", "result": -0.366},
      {"measurement": "glycan array binding signal (z-score)", "setting": "Gal6S(b1-4)GlcNAc", "result": -0.68},
      {"measurement": "glycan array binding signal (z-score)", "setting": "[15]", "result": -0.392},
      {"measurement": "glycan array binding signal (z-score)", "setting": "GalNAc(b1-4)GlcNAc6S", "result": -0.423},
      {"measurement": "glycan array binding signal (z-score)", "setting": "GalNAc(b1-6)GalNAc", "result": -0.402},
      {"measurement": "glycan array binding signal (z-score)", "setting": "[16]", "result": -1},
      {"measurement": "glycan array binding signal (z-score)", "setting": "[17]", "result": 7.51},
      {"measurement": "glycan array binding signal (z-score)", "setting": "[18]", "result": 1.26}
    ]}
  ]
}
